Results reported in PubChem BioAssay (NCI).
Compounds without any hit were thinned out: in the full panel of roughly 83,000, 20% have a hit.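 Cell lines were cultured in 96-well plates, exposed to a single compound concentration, and assessed for percent growth 48 hours later.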 The source made the active and inactive calls. The calls were made as follows: active = growth percent below 10; inactive = the rest.

How the values were obtained:
Assay in all cases: NCI-60 one-dose screen, 48 h (100 = growth as untreated, 0 = no growth, -100 = all killed)
SK-MEL-2 melanoma = conditions: 10 µM unless noted
EKVX NSCLC = conditions: 10 µM unless noted
SN12C renal = conditions: 10 µM unless noted
UO-31 renal = conditions: 10 µM unless noted
TK-10 renal = conditions: 10 µM unless noted
ACHN renal = conditions: 10 µM unless noted
CAKI-1 renal = conditions: 10 µM unless noted
A498 renal = conditions: 10 µM
HL-60(TB) leukemia = conditions: 10 µM unless noted
CCRF-CEM leukemia = conditions: 10 µM unless noted
MOLT-4 leukemia = conditions: 10 µM unless noted
SR leukemia = conditions: 10 µM unless noted
OVCAR-8 ovarian = conditions: 10 µM unless noted
OVCAR-5 ovarian = conditions: 10 µM unless noted
OVCAR-4 ovarian = conditions: 10 µM unless noted
SK-OV-3 ovarian = conditions: 10 µM unless noted
IGROV1 ovarian = conditions: 10 µM unless noted
OVCAR-3 ovarian = conditions: 10 µM unless noted
HS 578T breast = conditions: 10 µM unless noted
RPMI-8226 leukemia = conditions: 10 µM unless noted

Measured: growth

Cc1ccc(S(=O)(=O)C(Cl)(Cl)Cl)cc1
inactive: SK-MEL-2 melanoma 97.5% | EKVX NSCLC 101% | SN12C renal 98.7% | UO-31 renal 97.3% | TK-10 renal 89.5% | ACHN renal 105% | CAKI-1 renal 87.9% | A498 renal 103% | HL-60(TB) leukemia 91.1% | CCRF-CEM leukemia 82.7% | MOLT-4 leukemia 79.6% | SR leukemia 89.4% | OVCAR-8 ovarian 96.2% | OVCAR-5 ovarian 96.8% | OVCAR-4 ovarian 105% | SK-OV-3 ovarian 82.5% | IGROV1 ovarian 99% | OVCAR-3 ovarian 110% | HS 578T breast 96.1%

CN1C(=O)C(=Cc2cn(Cc3ccccc3)c3ccccc23)C(=O)N(C)C1=O
inactive: SK-MEL-2 melanoma 81.5% | EKVX NSCLC 82.1% | SN12C renal 103% | UO-31 renal 54.3% | ACHN renal 84.5% | CAKI-1 renal 60.4% | HL-60(TB) leukemia 64.4% | CCRF-CEM leukemia 92% | MOLT-4 leukemia 96.8% | SR leukemia 68.6% | RPMI-8226 leukemia 35.9% | OVCAR-8 ovarian 90.5% | OVCAR-4 ovarian 49.8% | SK-OV-3 ovarian 51.8% | OVCAR-3 ovarian 71.2% | HS 578T breast 86.8%
active: TK-10 renal 4.63% | A498 renal -83.1% | OVCAR-5 ovarian -6.96%

Cc1cnc(/C=C/C(=O)O)cc1-c1cc2c(cc1C)C(C)(C)CCC2(C)C
inactive: SK-MEL-2 melanoma 74.4% | EKVX NSCLC 46% | SN12C renal 90.5% | UO-31 renal 68.4% | TK-10 renal 113% | ACHN renal 81.7% | CAKI-1 renal 79% | A498 renal 105% | HL-60(TB) leukemia 63.3% | CCRF-CEM leukemia 85% | MOLT-4 leukemia 85.5% | SR leukemia 66% | RPMI-8226 leukemia 50.4% | OVCAR-8 ovarian 89.5% | OVCAR-5 ovarian 104% | SK-OV-3 ovarian 84.4% | IGROV1 ovarian 94.4% | OVCAR-3 ovarian 57.8% | HS 578T breast 69.9%

COc1ccc(/C(C)=C(\c2ccc(OCCN3CCOCC3)cc2)c2ccc(OC(=O)Cc3ccccc3)cc2)cc1
inactive: SK-MEL-2 melanoma 96.1% | EKVX NSCLC 97.7% | SN12C renal 107% | UO-31 renal 97% | TK-10 renal 108% | ACHN renal 101% | CAKI-1 renal 97.5% | A498 renal 108% | HL-60(TB) leukemia 118% | CCRF-CEM leukemia 98.3% | MOLT-4 leukemia 104% | SR leukemia 112% | RPMI-8226 leukemia 84.6% | OVCAR-8 ovarian 100% | OVCAR-5 ovarian 104% | SK-OV-3 ovarian 97.6% | IGROV1 ovarian 113% | OVCAR-3 ovarian 101% | HS 578T breast 110%

Fc1ccc(C2=CCNCC2)cc1
inactive: SK-MEL-2 melanoma 109% | EKVX NSCLC 86.2% | SN12C renal 73% | UO-31 renal 84.7% | TK-10 renal 86.5% | ACHN renal 108% | CAKI-1 renal 79.5% | A498 renal 87.8% | HL-60(TB) leukemia 109% | CCRF-CEM leukemia 118% | MOLT-4 leukemia 106% | SR leukemia 114% | RPMI-8226 leukemia 122% | OVCAR-8 ovarian 100% | OVCAR-5 ovarian 82.3% | OVCAR-4 ovarian 111% | SK-OV-3 ovarian 104% | OVCAR-3 ovarian 102% | HS 578T breast 114%

[Cl][Hg][n]1c(-c2ccco2)nc2ccccc21
inactive: SK-MEL-2 melanoma 93.5% | EKVX NSCLC 111% | SN12C renal 94.8% | UO-31 renal 103% | TK-10 renal 124% | ACHN renal 96.6% | CAKI-1 renal 107% | A498 renal 114% | HL-60(TB) leukemia 95.5% | CCRF-CEM leukemia 89.9% | MOLT-4 leukemia 88.3% | SR leukemia 64.2% | RPMI-8226 leukemia 92.7% | OVCAR-8 ovarian 106% | OVCAR-5 ovarian 117% | SK-OV-3 ovarian 119% | IGROV1 ovarian 90.5% | HS 578T breast 93.9%

CCCCCCCC(=O)OCC(=O)[C@]1(O)Cc2c(O)c3c(c(O)c2[C@@H](OC2CC(N)C(O)C(C)O2)C1)C(=O)c1c(OC)cccc1C3=O (some centres not stated)
active: SK-MEL-2 melanoma -48.3% | EKVX NSCLC -57.9% | SN12C renal -69.4% | UO-31 renal -83.2% | TK-10 renal -44.5% | ACHN renal -82.9% | CAKI-1 renal -47.9% | A498 renal -87.6% | HL-60(TB) leukemia -92.4% | CCRF-CEM leukemia -90.3% | MOLT-4 leukemia -93.1% | SR leukemia -67.1% | RPMI-8226 leukemia -73.6% | OVCAR-8 ovarian -95% | OVCAR-5 ovarian -73.9% | SK-OV-3 ovarian -58.5% | IGROV1 ovarian -66.8% | OVCAR-3 ovarian -100% | HS 578T breast -59.3%

CN(CCCCN(C)CCOS(C)(=O)=O)CCOS(C)(=O)=O
active: CAKI-1 renal 2.42%
inactive: SK-MEL-2 melanoma 102% | EKVX NSCLC 112% | SN12C renal 71.9% | UO-31 renal 71.5% | TK-10 renal 98.7% | ACHN renal 24.9% | A498 renal 85.3% | HL-60(TB) leukemia 61.4% | CCRF-CEM leukemia 50.3% | MOLT-4 leukemia 28% | SR leukemia 12.1% | RPMI-8226 leukemia 90.8% | OVCAR-8 ovarian 72.6% | OVCAR-5 ovarian 97.6% | SK-OV-3 ovarian 86.7% | IGROV1 ovarian 65.8% | OVCAR-3 ovarian 103% | HS 578T breast 95.3%

COc1cc(NC(C)CCCNC2CN3CCC2CC3)c2ncccc2c1 (configuration not stated)
inactive: SK-MEL-2 melanoma 91.7% | EKVX NSCLC 71.2% | SN12C renal 86% | UO-31 renal 38.3% | TK-10 renal 79.8% | ACHN renal 84.9% | CAKI-1 renal 78.1% | A498 renal 57.2% | HL-60(TB) leukemia 65.9% | CCRF-CEM leukemia 77.7% | MOLT-4 leukemia 74.2% | SR leukemia 84.9% | RPMI-8226 leukemia 72.9% | OVCAR-8 ovarian 75.9% | OVCAR-5 ovarian 92.8% | SK-OV-3 ovarian 93.4% | IGROV1 ovarian 69.1% | OVCAR-3 ovarian 11% | HS 578T breast 65.2%

C[N+](C)(C)Cc1cc(Cl)ccc1O
inactive: SK-MEL-2 melanoma 99.7% | EKVX NSCLC 115% | SN12C renal 106% | UO-31 renal 90.8% | TK-10 renal 110% | ACHN renal 95.9% | CAKI-1 renal 106% | A498 renal 90.1% | HL-60(TB) leukemia 87.4% | MOLT-4 leukemia 96.9% | SR leukemia 104% | RPMI-8226 leukemia 76.3% | OVCAR-8 ovarian 99.4% | OVCAR-5 ovarian 101% | SK-OV-3 ovarian 110% | IGROV1 ovarian 95.1% | OVCAR-3 ovarian 109% | HS 578T breast 103%
active: CCRF-CEM leukemia 8.41%

CCCCCCCCCCCCCCCCCC1OC[C@H](COC(=O)O[C@@H](C(=O)O[C@H]2C[C@@]3(O)[C@@H](OC(=O)c4ccccc4)[C@@H]4[C@]5(OC(C)=O)CO[C@@H]5C[C@H](O)[C@@]4(C)C(=O)[C@H](OC(C)=O)C(=C2C)C3(C)C)[C@@H](NC(=O)c2ccccc2)c2ccccc2)O1 (some centres not stated)
inactive: SK-MEL-2 melanoma 75% | EKVX NSCLC 93.7% | SN12C renal 56.8% | UO-31 renal 98.1% | TK-10 renal 99.8% | ACHN renal 96.2% | CAKI-1 renal 81% | A498 renal 72% | HL-60(TB) leukemia 23.3% | CCRF-CEM leukemia 44.8% | MOLT-4 leukemia 55.1% | SR leukemia 44.9% | RPMI-8226 leukemia 17.5% | OVCAR-8 ovarian 61.5% | OVCAR-5 ovarian 41.5% | SK-OV-3 ovarian 62.8% | IGROV1 ovarian 42.9% | OVCAR-3 ovarian 31.9% | HS 578T breast 60.7%

COc1cc2c(=O)n(C3CCCCCCC3)c3c4cc[nH]c4ncc3c2cc1OC
inactive: SK-MEL-2 melanoma 78.7% | EKVX NSCLC 71.6% | SN12C renal 49.8% | UO-31 renal 22.5% | TK-10 renal 30.8% | ACHN renal 40.9% | CAKI-1 renal 54.6% | HL-60(TB) leukemia 57.6% | CCRF-CEM leukemia 44.9% | MOLT-4 leukemia 40.6% | SR leukemia 17.4% | RPMI-8226 leukemia 50.1% | OVCAR-8 ovarian 43.7% | OVCAR-5 ovarian 79.3% | SK-OV-3 ovarian 36.5% | IGROV1 ovarian 48.4% | OVCAR-3 ovarian 36.8%
active: A498 renal 4.93% | HS 578T breast 2.28%

O=C1OCC2=C1C(c1ccccc1)c1cc3c(cc1N2)OCO3 (configuration not stated)
inactive: SK-MEL-2 melanoma 15.6% | EKVX NSCLC 48% | SN12C renal 21.5% | UO-31 renal 45.6% | TK-10 renal 56.9% | ACHN renal 27.1% | CAKI-1 renal 38.8% | CCRF-CEM leukemia 11.6% | MOLT-4 leukemia 21.2% | OVCAR-5 ovarian 43.5% | OVCAR-4 ovarian 41.4% | IGROV1 ovarian 36.4% | HS 578T breast 43.2%
active: A498 renal -6.52% | HL-60(TB) leukemia 2.29% | SR leukemia 8.69% | OVCAR-8 ovarian 5.45% | SK-OV-3 ovarian 2.36% | OVCAR-3 ovarian -46%

Clc1cccc(N2COOC3(OOC2)C2CC4CC(C2)CC3C4)c1
active: UO-31 renal -89.6% | CCRF-CEM leukemia -32.7% | IGROV1 ovarian -54.4%
inactive: SK-MEL-2 melanoma 98.3% | EKVX NSCLC 94.2% | SN12C renal 76% | TK-10 renal 40.9% | ACHN renal 62.1% | CAKI-1 renal 76.4% | A498 renal 110% | HL-60(TB) leukemia 20.2% | MOLT-4 leukemia 77.8% | SR leukemia 37.7% | RPMI-8226 leukemia 53.8% | OVCAR-8 ovarian 58.1% | OVCAR-5 ovarian 84.3% | SK-OV-3 ovarian 98.1% | OVCAR-3 ovarian 19.2% | HS 578T breast 88.6%

CC(C)(N)Cc1ccccc1
inactive: SK-MEL-2 melanoma 108% | EKVX NSCLC 99.1% | SN12C renal 108% | UO-31 renal 84.7% | TK-10 renal 96.5% | ACHN renal 106% | CAKI-1 renal 97.6% | A498 renal 111% | HL-60(TB) leukemia 94.9% | CCRF-CEM leukemia 100% | MOLT-4 leukemia 103% | SR leukemia 100% | RPMI-8226 leukemia 99.9% | OVCAR-8 ovarian 106% | OVCAR-5 ovarian 109% | SK-OV-3 ovarian 106% | IGROV1 ovarian 106% | OVCAR-3 ovarian 112% | HS 578T breast 96.6%

CN(C)CC(C(=O)Cc1ccccc1)c1ccccc1 (configuration not stated)
active: UO-31 renal -74% | TK-10 renal -38.1% | RPMI-8226 leukemia -4.6% | OVCAR-3 ovarian 6.54%
inactive: SK-MEL-2 melanoma 82.2% | EKVX NSCLC 110% | SN12C renal 93.6% | ACHN renal 102% | CAKI-1 renal 82.1% | A498 renal 90.5% | HL-60(TB) leukemia 66.3% | CCRF-CEM leukemia 67.1% | MOLT-4 leukemia 78% | OVCAR-8 ovarian 34% | OVCAR-5 ovarian 133% | OVCAR-4 ovarian 91.7% | SK-OV-3 ovarian 124% | IGROV1 ovarian 84.8%
